Most compounds without a hit are left out; they make up all but 7.8% or so of the library.
Lassa entry inh = Lassa virus entry inhibition; Potency, µM (doses to about 37.9 µM), without a hit: top-dose activity change, negative = inhibition, usual class: inhibitors; Lassa virus pseudotype entry inhibition, cell reporter; hit rate 1.2% among 300,000; AID 540256; calls by dose curve; tested in HEK293 cells; further: potency means the concentration at half of the fitted maximal effect; nearly all actives have a fitted effect of over 50% in size
VACV mCherry inh = vaccinia inhibition (mCherry reporter); AID 720579; Vaccinia virus mCherry reporter infection, fluorescence; hit rate 0.63% among 310,000; Potency, µM (titrated, usually from 36.5 µM), for the others: at the highest dose activity change, negative = inhibition, actives largely listed as inhibitors; calls by dose curve; tested in A549 cells; further: potency means the concentration at half of the fitted maximal effect; nearly all actives have a fitted effect of over 35% in size
HCV inhibitor = inhibitors of hepatitis C virus infection. Huh7.5.1 HCVcc-Cre infection, luciferase reporter, 44 h. Potency, µM (titrated, usually from 41.8 µM), for the others: at the highest dose activity change, negative = inhibition, actives largely listed as inhibitors. hit rate 3.4% among 340,000; active means well fitted inhibition curve with a large enough effect; inconclusive means small, poorly fitted or top-dose-only effect, or another doubt; inactive means no such curve, though single readings can be large or run the other way; further: potency means the concentration at half of the fitted maximal effect
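Cells seeded at 1,000/well and cultured 4 h, then compounds added followed by HCVcc-Cre virus (~0.5 moi). After 44 h further culture, luciferase substrate was added, plates held 15 min at room temperature, and luminescence read for 15 sec.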
Marburg entry inh = Marburg virus entry inhibition | Marburg virus pseudotyped entry inhibition, cell reporter | Potency, µM (top dose mostly 37.8 µM), without a hit: at the highest dose activity change, negative = inhibition, most hits filed as inhibitors | hit rate 1.8% among 300,000; calls by dose curve; tested in HEK293 cells; further: potency means the concentration at half of the fitted maximal effect
HCMV inh = blocks human cytomegalovirus replication | HFF cells, HCMV-luciferase reporter, 72 h; active compounds read low | activity change, negative = inhibition, % at 57.5 µM | hit rate 4.5% among 410,000 | AID 1259415; in the data active means activity change below about -60%; inconclusive means no clear call, values can overlap the other calls; inactive means above about -39%
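Steps: HFFs plated, 16 h 37C; compounds added; HCMV-luciferase added to MOI 1 PFU/cell; 72 h 37C; OneGlo reagent, 5 min room temperature; luminescence read, normalized to controls.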
Vaccinia Venus = vaccinia inhibition (Venus reporter); Vaccinia virus Venus reporter expression, fluorescence; Potency, µM (highest dose often 36.5 µM), for inactives: at the top dose activity change, negative = inhibition, hits mostly inhibitors; hit rate 0.46% among 330,000; calls by dose curve; tested in A549 cells; further: potency means the concentration at half of the fitted maximal effect; nearly all actives have a fitted effect of over 30% in size
Numbers without * were called inactive; i = inactive; u = inconclusive; x = no result given; ! = a repeat was not active; [ ] = another dose, or the depositor's remark. On the % scale 0 is the no-effect control and ±100 the full control effect.

SMILES	Lassa entry inh	VACV mCherry inh	HCV inhibitor	Marburg entry inh	HCMV inh	Vaccinia Venus
CC(=O)N1CC(C)Sc2ccc(S(=O)(=O)NCc3ccc(Cl)cc3)cc21 (stereo unspecified)	x	x	u	x	0	x
CNS(=O)(=O)c1cc(-c2nnc(Nc3ccc(NC(C)=O)cc3)c3ccccc23)ccc1C	-4%	-6%	-29%	u	-66*	-1%
O=S(=O)(Cc1cc(Cl)nc(-c2ccncc2)n1)c1ccccc1	-7%	-3%	u	u	-66*	-4%
COC(=O)c1ccccc1NC(=O)[C@H]1COc2ccccc2O1	x	x	x	-32%	x	x
Cc1cccc(C)c1Nc1c(-c2ccccc2F)nc2ccccn12	x	x	x	x	-3	x
COc1ccc(NC(=S)/N=C(\N)Nc2nc(C)c3ccc(C)cc3n2)cc1	x	x	11µM*	x	-35	x
COc1ccc(C)cc1Nc1n[n+](-c2ccccc2)c(-c2cc(OC)c(OC)cc2Br)s1	x	-21%	-28%	x	7	u
O=C(Nc1ccc([N+](=O)[O-])cc1Cl)c1cc(Cl)cc(Cl)c1O	x	8.9µM*	x	x	x	u
Cc1ccc2c(c1)c(=O)c1ccccc1n2CCCC(=O)Nc1ccc(C)c(F)c1	u	u	x	x	-74*	u
CCNc1oc(-c2ccc(COc3ccc(Cl)cc3)o2)nc1C#N	-2%[46.1 µM]	-11%	x	8%[46.1 µM]	-23	-15%
O=C(Cc1cccs1)Nc1nc2c(ccc3ccccc32)s1	7.9µM*	-20%[1.46 µM]	u	u	63	u
COc1cccc(CN2CCC3(CC2)c2ccccc2[C@@H](NC(=O)c2ccccc2)[C@@H]3O)c1O	x	-24%	x	x	x	-9%
O=C(NNC(=S)NC(=O)c1ccccc1)c1ccc([N+](=O)[O-])cc1	x	x	-23%	x	22	x
Cc1ccc(-c2cc(C(=O)N3CCOCC3)no2)cc1	x	-9%	13%	2µM*	-61*	-8%
COc1ccccc1NC(=O)c1ccc(NC(=O)CN2CCCC2)cc1	12%[46.1 µM]	i	u	-7%[46.1 µM]	-29	-22%
CC(C)OCc1cc(CN2CCN(c3ccccc3)CC2)c(O)c2ncccc12	u	11µM*	x	u	-70*	u
Cc1cc(C(C)(C)C)cc(C)c1CCNC(=O)c1ccc[n+]([O-])c1	3.2µM*	10µM*	u	0.63µM*	u	25%
COCCn1nnnc1C(c1cccs1)N1CCN(c2cc(C)ccc2C)CC1 (stereo unspecified)	u	-11%	5%	16µM*!	-8	-27%
CC12CCC(=O)N1C(C(=O)Nc1cc(C(F)(F)F)ccc1N1CCCCC1)CS2 (stereo unspecified)	6%[46.1 µM]	-11%	3.5µM*	u	-5	u
CN(C)S(=O)(=O)c1cccc(NC(=O)CCSc2ccc(Cl)cc2)c1	10µM*	-11%	10µM*	u	u	-21%
Cc1nn(-c2ccccc2)c(C)c1CN(C)C(=O)c1ccc(S(=O)(=O)NCc2ccco2)cc1	x	x	14µM*	x	-33	x
COc1ccc(NC(=O)CN(Cc2ccccc2)Cc2ccccc2)cc1S(N)(=O)=O	0%	-3%	21%	-8%	-62*	-15%
COc1ccc(-n2cc(-c3ccccc3)c3c(NC4CCCC4)ncnc32)cc1	u	-8%	x	x	u	-4%
Cc1ccc([N+](=O)[O-])cc1NC(=O)Nc1cccc(F)c1	x	-27%	u	x	-97*	u
CCc1cccc(C)c1NC(=O)C(CC)n1nc(C)c2c(C)n(-c3ccccc3)nc2c1=O (stereo unspecified)	18%[46.1 µM]	-13%	x	x	-2	-9%
SMILES	Lassa entry inh	VACV mCherry inh	HCV inhibitor	Marburg entry inh	HCMV inh	Vaccinia Venus
COc1ccccc1-c1ccc(NC2CCCCC2)nn1	25%	x	22µM*	u	50	x
CSc1ccc(-c2nnn(CC(=O)Nc3sc4c(c3C#N)CCC(C(C)(C)C)C4)n2)cc1 (stereo unspecified)	5%[46.1 µM]	-13%	x	-2%[46.1 µM]	-2	-6%
CCN(CC)c1ccc(/C=C/c2cccc[n+]2C)c(OC)c1	u	98%	0.89µM*	2.8µM*	-97*	i
CCN1CCCC1CNC(=O)c1cc(N)ccc1OC (stereo unspecified)	16%[46.1 µM]	-11%	15%	15%[46.1 µM]	15	-10%
c1ccc(Nc2cccc(Nc3ccccc3)n2)cc1	36%	u	7.1µM*	1%[46.1 µM]	-24	-22%
CCOc1ccc(C(=O)Nc2ccc(S(=O)(=O)N3CCCCC3c3cccnc3)cc2)cc1 (stereo unspecified)	u	-24%	x	x	-89*	u

Assay outcomes deposited in PubChem BioAssay by National Center for Advancing Translational Sciences (NCATS).
